Several values for one entry are separate records, joined by “and”; a condition that tells them apart may be missing. Identical values can stand only once. Inconclusive results are not listed. A structure can be active in one record and inactive in another. Activity calls are given as the source filed them. Unless noted, the call rests on the fitted dose curve; in most records, active means well fitted curve in the direction sought with a large enough effect in the repeat runs; inconclusive means weak or mixed curves; inactive means no such curve, though single readings can be large; an effect the other way counts as inactive or inconclusive.

The source of these data is PubChem BioAssay (Tox21).

A short description of assay [1]: qHTS assay to identify small molecule agonists of the vitamin D receptor (VDR) signaling pathway - cell viability counter screen (AID 743224). Further: series mostly up to about 63 µM; nearly all actives have a fitted effect of over 50% in size. In a few lines: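 Here cell health was gauged by luminescent ATP detection (CellTiter-Glo, 30 min RT) in VDR-bla cells that had been incubated with test compounds for 16 h at 37C and 5% CO2.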
For orientation: qHTS replaces the single test concentration by a dilution series.

The nature of assay [2]: qHTS assay to identify small molecule antagonists of the vitamin D receptor (VDR) signaling pathway - cell viability counter screen (AID 743225). Further: nearly all actives have a fitted effect of over 50% in size. In a few lines:
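Cells (VDR-UAS-bla HEK 293T) are plated, rested 4 h at 37C, dosed with compound and 3 nM final 1-alpha,25-dihydroxy vitamin D3, and incubated 16 h. Viability is taken from CellTiter-Glo luminescence in the reporter wells.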

The nature of assay [3]: qHTS assay to identify small molecule agonists of the NFkB signaling pathway - cell viability counter screen (AID 1159515; calls by dose curve; further: series mostly up to about 61 µM; nearly all actives have a fitted effect of over 55% in size). In a few lines: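 5 hr compound treatment of NFkB-bla ME-180 cells (2,000/well, seeded overnight beforehand), followed by reporter substrate for 1.5 hr. CellTiter-Glo added afterward; luminescence after 30 min RT.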
The nature of assay [4]: qHTS assay to identify small molecule agonists of the endoplasmic reticulum stress response signaling pathway (AID 1159516; active means well fitted activation curve with a large enough effect in the signal ratio in the repeat runs, not every such curve was filed as active; the % refers to the signal ratio). Put shortly: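 Reporter HeLa cells (ESRE-beta-lactamase) underwent 5 hr compound incubation at 37 C and 5% CO2 in quantitative HTS format. Detection followed 2 hr of FRET substrate loading at room temperature.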
Assay [5] is described as follows: qHTS assay to identify small molecule agonists of the endoplasmic reticulum stress response signaling pathway - cell viability counter screen (AID 1159517; calls by dose curve;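 further: HeLa cells carrying an ER stress response element beta-lactamase reporter; series mostly up to about 61 µM; nearly all actives have a fitted effect of over 50% in size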). Put shortly:
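ESRE-bla HeLa cells, 1,500 per well, seeded overnight then treated with compounds for 5 hr at 37 C. After the beta-lactamase read, viability in the same wells is measured by CellTiter-Glo luminescence after 30 min at room temperature.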

Assay [6] in a line: qHTS assay to identify small molecule antagonists of the retinoid-related orphan receptor gamma (ROR-gamma) signaling pathway - cell viability counter screen (AID 1159520). Further: nearly all actives have a fitted effect of over 50% in size. In a few lines: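 Tet-on ROR gamma CHO cells were given compounds for 2 hr, then doxycycline hyclate at 1 uM final, and incubated 16 hr at 37 C. Viability was measured as ATP content by CellTiter-Glo luminescence.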

For assay [7], the target named is Nuclear receptor ROR-gamma (Homo sapiens) (UniProt P51449). Kind of assay: qHTS assay to identify small molecule antagonists of the retinoid-related orphan receptor gamma (ROR-gamma) signaling pathway (AID 1159521; further: nearly all actives have a fitted effect of over 50% in size; further: potency means the concentration at half of the fitted maximal effect). In a few lines: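 RORγ antagonism is scored from reduced reporter luminescence in Tet-on CHO cells. Induction used 1 uM final doxycycline hyclate for 16 h at 37 C, following a 2 h compound exposure.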

Assay [8] can be described thus: qHTS assay to identify small molecule agonists of the AP-1 signaling pathway - cell viability counter screen (AID 1159525; calls by dose curve; further: nearly all actives have a fitted effect of over 55% in size). In a few lines:
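AP-1-bla ME-180 cells in Opti-MEM with 0.5% dialyzed FBS, compound exposure 5 h at 37 C in 15-point titration. Viability read in the same wells as ATP content by CellTiter-Glo luminescence, normalised to tetra-n-octylammonium bromide and DMSO controls.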

The nature of assay [9]: qHTS assay to identify small molecule agonists of the AP-1 signaling pathway (AID 1159526; calls by dose curve).
For assay [10], the target named is Retinoic acid receptor RXR-alpha (Homo sapiens) (UniProt P19793). As to the kind of experiment: qHTS assay to identify small molecule agonists of the RXR signaling pathway (AID 1159527; calls by dose curve; further: nearly all actives have a fitted effect of over 35% in size; further: potency means the concentration at half of the fitted maximal effect). Put shortly:
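qHTS of the Tox21 10K library in GeneBLAzer RXR-alpha HEK 293T cells carrying a beta-lactamase reporter […]; 16 hr treatment, 9-cis retinoic acid as agonist control, FRET read-out.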

The nature of assay [11]: qHTS assay to identify small molecule agonists of the RXR signaling pathway - cell viability counter screen (AID 1159529). In a few lines:
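Cell viability is measured by CellTiter-Glo luminescence, 30 min at room temperature, in wells already read for beta-lactamase. Engineered HEK 293T cells (RXR-alpha-UAS-bla) are dosed 16 hr at 37 C. Tetraoctyl ammonium bromide serves as positive control.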

A short description of assay [12]: qHTS assay to identify small molecule antagonists of the retinoid acid receptor (RAR) signaling pathway - cell viability counter screen (AID 1159551). Further: nearly all actives have a fitted effect of over 35% in size. Further: potency means the concentration at half of the fitted maximal effect. In a few lines:
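Seed C3RL4 cells; next day add compound, then retinol to 1 uM final; incubate 6 h at 37 C; add CellTiter-Glo; read luminescence after 30 min at RT.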

Assay [13] can be described thus: qHTS assay to identify small molecule antagonists of the retinoic acid receptor (RAR) signaling pathway (AID 1159552; further: nearly all actives have a fitted effect of over 50% in size). Put shortly:
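Quantitative HTS in C3RL4 RARE-luciferase reporter cells. Compounds were added with 1 uM (final) retinol; luminescence was read after 6 hr.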

Assay [14] is described as follows: qHTS assay to identify small molecule agonists of the retinoic acid receptor (RAR) signaling pathway (AID 1159553). Put shortly:
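Activation of retinol signaling was monitored via a RARE luciferase reporter in C3RL4 cells. After 6 hr compound treatment at 37 C, detection reagent was added for 30 min at room temperature before luminescence reading.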

Assay [15] is described as follows: qHTS assay to identify small molecule antagonists of the estrogen related receptor (ERR) signaling pathway - cell viability counter screen (AID 1224818).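 Further: series mostly up to about 46 µM; viability measured after 17.5 h of compound exposure.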 In a few lines:
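In the same ERR cell assay, compound-treated wells (17.5 h, 37 C) were multiplexed with a fluorogenic viability reagent, CellTiter-Fluor, read after 30 min to flag cytotoxic substances.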

A short description of assay [16]: qHTS assay to identify small molecule agonists of the estrogen related receptor (ERR) signaling pathway (AID 1224820). Put shortly:
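Cells: ERR line from NTP, 2,000/well. Pre-incubation 6 h, 37 C/5% CO2. Compound (DMSO) pin transfer, 18 h 37 C. One-Glo, 30 min RT, luminescence.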

In assay [17] the test system is estrogen-related receptor alpha (ERRalpha) with PGC-1alpha coactivator, human. As to the kind of experiment: qHTS assay to identify small molecule antagonists of the estrogen related receptor signaling pathway with the pleiotropic PPARgamma coactivator (PGC) (AID 1224821; calls by dose curve). In a few lines:
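Luminescent read-out (One-Glo, 30 min at room temperature) following 18 h treatment of PGC/ERR cells at 37 C with compounds delivered in DMSO. Cells had settled 6 h at 37 C/5% CO2 before dosing.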

A short description of assay [18]: qHTS assay to identify small molecule antagonists of the estrogen related receptor signaling pathway with the pleiotropic PPARgamma coactivator (PGC) cell viability counter screen (AID 1224822; further: series mostly up to about 46 µM). Put shortly:
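Compounds in DMSO, with positive and negative controls, were applied to PGC/ERR cells (2,000/well) and left 17.5 h at 37 C before CellTiter-Fluor detection.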

The nature of assay [19]: qHTS assay to identify small molecule agonists of the estrogen related receptor signaling pathway with the pleiotropic PPARgamma coactivator (PGC) (AID 1224823). In a few lines: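 Steps: plate PGC/ERR cells at 2,000 cells/well; incubate 6 h, 37 C/5% CO2; pin-transfer compounds (DMSO); incubate 18 h, 37 C; add One-Glo; 30 min RT; read luminescence.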

Chain of Retinoic acid receptor RXR-alpha (Homo sapiens) (P19793 whole entry, looked up): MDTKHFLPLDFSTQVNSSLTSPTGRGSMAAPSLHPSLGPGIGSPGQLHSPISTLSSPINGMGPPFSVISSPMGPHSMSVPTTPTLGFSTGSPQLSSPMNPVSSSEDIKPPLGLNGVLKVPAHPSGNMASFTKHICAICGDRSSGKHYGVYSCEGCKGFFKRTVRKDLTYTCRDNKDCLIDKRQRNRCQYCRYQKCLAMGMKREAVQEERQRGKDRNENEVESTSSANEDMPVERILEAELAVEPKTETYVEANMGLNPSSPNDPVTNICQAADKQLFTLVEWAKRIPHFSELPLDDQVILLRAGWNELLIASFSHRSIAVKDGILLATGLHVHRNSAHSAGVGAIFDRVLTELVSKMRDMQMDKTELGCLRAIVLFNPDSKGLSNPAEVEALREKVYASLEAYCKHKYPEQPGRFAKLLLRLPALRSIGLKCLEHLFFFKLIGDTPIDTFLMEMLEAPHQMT

`C=C(C)C(=O)OCC(C)O` (stereo not given): the Potency entry in assay [1], in [2], in assay [3], in [4], in [5] and in assay [6] was “inactive” each time. Besides, the Potency result in assay [7], in [8], in assay [9], in assay [10], in [11] and in assay [12] was “inactive” each time. Moreover, the Potency entry in assay [13] and in [14] was “inactive” throughout.

For the molecule `C/C=C/C=C/C(=O)O`, the Potency result in assay [1], in assay [2], in assay [3], in assay [4], in [5] and in assay [6] was “inactive” each time. Besides, the Potency result in assay [7], in assay [8], in [9], in [11] and in [12] was “inactive” throughout. The Potency result in assay [10] is “inactive and 49 µM (active)”.

`COc1ccc2c(c1)c(CC(=O)O)c(C)n2C(=O)c1ccc(Cl)cc1`: the Potency result in assay [1], in [2], in assay [3], in assay [4], in assay [5] and in [6] was “inactive” in each case. Also, the Potency result in assay [8], in assay [9], in assay [11], in [12], in assay [13] and in assay [14] was “inactive” throughout. For the same molecule, the Potency entry in [18] was “inactive”. Also, the call in assay [15], in [16], in assay [17] and in assay [19] was inactive.

As for `Cc1c(C(=O)O)c(O)cc2c1C(=O)c1c(O)c([C@@H]3O[C@H](CO)[C@@H](O)[C@H](O)[C@H]3O)c(O)c(O)c1C2=O`, the Potency entry in assay [1], in assay [2], in assay [4], in assay [5], in assay [6] and in assay [7] was “inactive” throughout. Also, the Potency entry in assay [8], in [9], in assay [10], in [11], in assay [13] and in assay [14] was “inactive” each time. Also, the Potency in assay [12] is 33.5 µM (active) and 48.6 µM (active).

Turning to `CC(C)C(=O)Nc1ccc([N+](=O)[O-])c(C(F)(F)F)c1`, the Potency result in [1], in assay [2], in [4], in assay [5], in assay [6] and in assay [8] was “inactive” in each case. In addition, the Potency entry in assay [9], in assay [10], in assay [11], in [12], in assay [13] and in [14] was “inactive” in each case. In assay [18], the Potency entry is “inactive”. The Potency in assay [7] was 28.1 µM (active) and 10.9 µM (active) and 33.5 µM (active). Moreover, the call in [15], in assay [16] and in assay [19] was inactive.

Turning to `NC1CCCCC1`, the Potency result in assay [1], in [2], in [4], in assay [5], in assay [6] and in assay [7] was “inactive” throughout. Further, the Potency entry in [8], in assay [9], in assay [10], in assay [11], in assay [12] and in [13] was “inactive” each time. For the same molecule, the Potency entry in assay [14] is “inactive”.

Take `CC(=O)CCC(=O)O`: the Potency result in assay [1], in assay [2], in assay [3], in [4], in [5] and in assay [6] was “inactive” each time. For the same molecule, the Potency entry in assay [7], in assay [8], in assay [9], in [10], in [11] and in assay [12] was “inactive” throughout.

Take `O=C1O[C@H]([C@@H](O)CO)C(O)=C1O`: the Potency entry in assay [1], in assay [2], in [3], in assay [4], in assay [5] and in assay [6] was “inactive” in each case. The Potency entry in [7], in assay [8], in assay [9], in assay [11] and in assay [12] was “inactive” in each case. Also, in assay [10], the Potency result was “inactive and 12.3 µM (active)”.
